# Screens: PubChem BioAssay, National Center for Advancing Translational Sciences (NCATS)
# This is one part of a sample in which hits are shown more often than they occur.
# VDR inhibitor: Inhibitors of the vitamin D receptor (VDR): qHTS | Vitamin D3 receptor (Homo sapiens), P11473 | VDR-SRC2-3 peptide fluorescence polarization, 2 h | Potency, µM, for the others: max response, negative = inhibition, hits mostly inhibitors | 400,000 compounds, 0.93% hits; also: % is scaled to controls: 0 for no effect and ±100 for the full control effect
# Target sequence (P11473 whole entry, looked up): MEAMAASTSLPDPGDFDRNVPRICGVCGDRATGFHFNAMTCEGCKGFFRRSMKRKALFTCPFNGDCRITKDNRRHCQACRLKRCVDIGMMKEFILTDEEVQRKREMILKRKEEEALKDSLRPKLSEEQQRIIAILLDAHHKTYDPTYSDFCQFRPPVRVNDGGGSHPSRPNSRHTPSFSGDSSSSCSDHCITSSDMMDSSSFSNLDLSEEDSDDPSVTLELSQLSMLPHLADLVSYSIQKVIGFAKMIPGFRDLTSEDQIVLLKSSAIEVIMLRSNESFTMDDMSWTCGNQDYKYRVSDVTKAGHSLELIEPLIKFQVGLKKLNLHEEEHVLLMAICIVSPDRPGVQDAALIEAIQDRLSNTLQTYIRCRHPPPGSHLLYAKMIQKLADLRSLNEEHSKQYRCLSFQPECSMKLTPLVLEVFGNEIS
#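 Measured by FP: displacement of SRC2-3 coactivator peptide from VDR by library compounds, following a two-hour ambient incubation.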
# Sfp PPTase inh: qHTS Assay for Inhibitors of Bacillus subtilis Sfp phosphopantetheinyl transferase (PPTase); 4'-phosphopantetheinyl transferase ffp (Bacillus subtilis), Q9F4F7; Biochemical Sfp PPTase activity, qHTS; Potency, µM, for inactives: largest response in the series, negative = inhibition, usual class: inhibitors; 310,000 compounds, 3.5% hits;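 also: the enzyme is Sfp with the accession as filed and its product quenches rhodamine fluorescence; 0% = enzyme reaction without inhibitor and -100% = no enzyme wells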
#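 With Hepes-Na pH 7.6 buffer containing 10 mM MgCl2, Sfp (15 nM) modified BHQ-2-YbbR (12.5 uM) using rhodamine-CoA (5 uM). Two reads 30 minutes apart at 525/598 nm yielded each well's rate.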
# ALOX12 inh: Primary qHTS assay for inhibitors of human arachidonate 12S-lipoxygenase (ALOX12): Round 2. 580,000 compounds, 1.1% hits. Potency, µM (titrated, usually from 108 µM), for inactives: top-dose activity change, negative = inhibition, actives largely listed as inhibitors. purified 12hLO, xylenol orange hydroperoxide absorbance; also: % is scaled to controls: 0 for no effect and ±100 for the full control effect
#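 Purified human 12hLO at 150 nM in 25 mM Hepes, 0.01% Triton X-100, pH 7.0, preincubated 15 min at room temperature with compound. Reaction started with 40 uM arachidonic acid, 30 min at room temperature. Hydroperoxide measured by Fe-xylenol orange, 573/405 nm absorbance ratio.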
# GRP78 ERSR act: qHTS for Inducers of the Endoplasmic Reticulum Stress Response (ERSR) in Human Glioma: qHTS; U87-MG GRP78 promoter luciferase reporter, 16 h; Potency, µM, without a hit: top-dose activation, most hits filed as activators; 420,000 compounds, 0.02% hits; AID 602332, 2012; also: series mostly up to about 76 µM; % of control where 0% means no effect; nearly all actives have a fitted effect of over 35% in size
#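 ERSR induction read as luciferase luminescence (Bright-Glo, 10 min at room temperature) in stably transfected human U87-MG glioma cells exposed to compounds for 16 h, using GRP78 as sensor.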
# G9a block: qHTS Assay for Inhibitors of Histone Lysine Methyltransferase G9a | AID 504332, 2011 | G9a H3K9 monomethylation, AlphaScreen, 2 h | Histone-lysine N-methyltransferase EHMT2 (Homo sapiens), Q96KQ7 | 350,000 compounds, 8.8% hits | Potency, µM (doses to about 102 µM), without a hit: at the top dose activity, negative = inhibition, hits mostly inhibitors; also: % is scaled to controls: 0 for no effect and ±100 for the full control effect; nearly all actives have a fitted effect of over 75% in size
# Target sequence (Q96KQ7 913-1193 limits assumed): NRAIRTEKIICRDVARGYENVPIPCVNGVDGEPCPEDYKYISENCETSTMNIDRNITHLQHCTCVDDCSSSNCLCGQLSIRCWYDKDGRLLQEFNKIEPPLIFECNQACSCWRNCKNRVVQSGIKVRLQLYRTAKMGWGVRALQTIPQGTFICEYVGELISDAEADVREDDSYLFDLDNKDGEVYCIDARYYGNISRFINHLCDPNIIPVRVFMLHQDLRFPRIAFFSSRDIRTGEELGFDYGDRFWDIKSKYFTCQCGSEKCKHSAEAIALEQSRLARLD
#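 Signal arises when biotinylated H3K9 peptide, once monomethylated, bridges streptavidin donor and antibody-captured acceptor beads. Enzyme at 20 nM was preincubated 15 min with test compounds; peptide 500 nM and SAM 20 uM then reacted for 2 h.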
# Numbers without * were called inactive; ? = inconclusive; . = no result given; ! = not confirmed by another sample; [ ] = dose if it differs, or a comment. Calls follow the shape of the dose curve; as a rule, active = well fitted curve in the direction sought with a large enough effect; inconclusive = small, poorly fitted or top-dose-only effect, or another doubt; inactive = no such curve, though single readings can be large; an effect the other way counts as inactive or inconclusive. Potency is read from the fitted curve at half-maximal effect.
SMILES,VDR inhibitor,Sfp PPTase inh,ALOX12 inh,GRP78 ERSR act,G9a block
CNC(=O)c1sc(-c2cccs2)nc1C,-10.4%,12.2%,?,-2.0%,44.7µM*
CNc1nnc(-c2ccc(N(C)C)cc2)s1,8.3%,-6.4%,-17.9%,-8.8%,7.94µM*
CC(C)c1noc(-c2cccn3c(CNC(=O)C(C)c4ccccc4)nnc23)n1 (stereo unspecified),.,.,7.3%,.,.
COC(=O)c1ccccc1NC(=O)/C=C/c1ccco1,1.4%,50.1µM*,-18.9%,2.4%,4.8%[59 µM]
CC1CN(CCOc2ccc(Cl)cc2Cl)CC(C)O1 (stereo unspecified),-7.0%,-15.8%,-17.5%,-4.2%,?
Cc1ccc(-n2c(C3CCN(C(=O)c4cc(Cl)ccc4F)CC3)n[nH]c2=O)cc1,.,.,29.3%,.,.
CCN(Cc1ccccc1)C(=O)c1cc2cc(OC)ccc2oc1=O,.,.,4.9%,.,.
CCCOC(=O)c1c(N)sc(C(=O)OCC)c1C,-9.3%,-10.0%,10.0%,1.3%,2.8%[59 µM]
COc1cc(Cl)c(C)cc1NC(=O)CN1C(=O)C(c2ccccc2)=NC12CCCC2,.,.,31.0%,.,.
S=C(NCc1ccccc1)NCc1ccco1,-18.6%,-5.6%,-0.4%,0.4%,?
CC(C)CC(=O)NC(=S)Nc1ccc(N2CCOCC2)c(Cl)c1,-1.6%,4.7%,?,-0.9%,11.2µM*
COc1cc(NS(=O)(=O)c2ccc(N/C=C\C(=O)c3ccc(OC)c(OC)c3)cc2)nc(OC)n1,-7.4%,-13.9%,-21.3%,-2.3%,?
CC(C)n1cnc2cc(NC(=O)c3ccco3)ccc21,-9.5%,-8.5%,-17.0%,-7.3%,-34.6%
COc1cc(OC)cc(C(=O)NC(=S)Nc2ccc(N3CCCC3)cc2)c1,-6.5%,?,44.7µM*,-5.2%,10µM*
Cc1ccccc1C(=O)NC(=S)NCc1cccnc1,6.9%,-2.7%,0.0%,-2.4%,?
O=C(O)Cc1sc(NCc2ccco2)nc1-c1ccccc1,6.3%,25.1µM*,-7.5%,-1.8%,.
CCn1c(SCc2cc(OC)c(Br)cc2OC)nc2cc(S(N)(=O)=O)ccc21,.,.,-54.0%,.,.
COc1ccc(/C=C/C(=O)CC(=O)/C=C/c2cccc(O)c2OC)cc1O,?,31.6µM*!,-1.3%[176 µM],-9.9%,?
Cc1cccc(C(=O)NC(=S)NNC(=O)c2ccc(Cl)cc2)c1,-4.7%,-2.5%,28.2µM*,35.5µM*,39.8µM*
CN(Cc1ccccc1)C(=O)C1CCC(C(=O)N(C)Cc2ccccc2)CC1 (stereo unspecified),.,.,-28.1%,.,.
CSCC[C@H](NC(=O)NCc1ccccc1F)C(=O)O,1.5%,8.6%,-0.7%,1.7%,44.7µM*
O=[N+]([O-])c1ccc(CNc2ccc(F)cc2)s1,-23.8%,-29.5%,-7.3%,-5.1%,44.7µM*
Cc1ccc(O)c(C(=O)N(C)Cc2cccc(F)c2)c1,.,.,-8.8%,.,.
CC(=O)NC(C)c1ccc(O)cc1 (stereo unspecified),.,.,4.9%,.,.
Oc1cccc(/C=N/N2CCCCC2)c1O,-3.3%,-28.0%,-18.4%,-5.9%,44.7µM*
SMILES,VDR inhibitor,Sfp PPTase inh,ALOX12 inh,GRP78 ERSR act,G9a block
O=C1NC(=NC2CCCC2)C2(CCN(Cc3ccsc3)C2)N1c1cccnc1 (stereo unspecified),.,.,-11.8%[6.33 µM],.,.
CC(C)(C)c1cc(CNC2CS(=O)(=O)C[C@@H]2O)cc(C(C)(C)C)c1O (stereo partly specified),50.1µM*,12.5%,0.0%,-6.7%,17.8µM*
O=C(/C=C/c1cccs1)c1ccc(Br)cc1,50.1µM*,-13.0%,137.5%,-0.3%,-4.2%
Oc1oc(C=Nc2ccc(F)cc2F)c2ccccc12,-10.9%,-2.8%,-18.6%,5.3%,5.01µM*
O=C(c1cc(-c2ccccc2Cl)nc2ccccc12)N1CCCC1,.,.,15.9%,.,.
COc1ccccc1NC(=O)Cc1nc(CCl)cs1,-17.8%,-5.1%,39.8µM*,-3.2%,6.31µM*
COc1ccc(C2c3c(oc4ccccc4c3=O)C(=O)N2Cc2ccncc2)cc1 (stereo unspecified),.,8.2%,.,.,-0.2%[59 µM]
COc1cc2c(cc1OC)C(CSc1ccccc1C(=O)O)=NC(C)(C)C2,-4.5%,2.3%,-21.6%,-3.9%,?
COc1ccc(N2CCN(C(=O)c3ccc4c(c3)CC(c3ccccc3)OC4=O)CC2)cc1 (stereo unspecified),-13.3%,.,-26.9%,-1.1%,10µM*
O=[N+]([O-])c1ccc(/C=N/n2c(C3CCCCC3)n[nH]c2=S)cc1,7.1%,-7.8%,0.7%,-4.4%,?
Cc1[nH]c(C)c(S(=O)(=O)N2CCN(c3ccccc3)CC2)c1C(=O)N1CCCC1,-21.2%,-2.3%,26.5%,3.2%,44.7µM*
CCN(CC)C(CNS(=O)(=O)c1cccc(C#N)c1)c1ccsc1 (stereo unspecified),.,.,4.1%,.,.
O=C(NC(=S)Nc1ccc(-c2ccc(CO)o2)cc1)c1cccs1,0.3%,8.91µM*,.,5.2%,?
COC(=O)C(C)Oc1ccc2c(C)c(-c3ccc(OC)c(OC)c3)c(=O)oc2c1 (stereo unspecified),.,.,27.5%,.,.
COc1cc(NC(=O)c2ccc([N+](=O)[O-])o2)ccc1NC(=O)c1ccco1,9.4%,-1.5%,-2.7%,-3.1%,?
COC(Cc1ccccc1N1CCCC1=O)OC,3.5%,7.2%,-2.0%,-0.8%,56.2µM*
CC(=O)c1ccc(NC(=S)NNC(=O)NC2CCCCC2)cc1,-26.0%,15.8µM*,-10.8%,1.3%,8.91µM*
CN(C)CCCNc1cc(C(C)(C)C)nc2c(-c3ccccc3)cnn12,-11.5%,50.1µM*,-3.5%,3.7%,.
COc1ccc(-c2cc3nnc(-c4ccccc4)nc3s2)cc1,-26.6%,39.8µM*,-30.0%,-3.0%,?
Fc1ccc(-c2[nH]ncc2CNCc2cccc(Cn3cccn3)c2)cc1,.,.,17.8µM*,.,.
COc1ccc(C(=O)/C=C/c2ccc(OC)c(O)c2)c(F)c1,89.1µM*,50.1µM*,?,?,?
Cc1nc(-c2ccccc2)sc1C(=O)NN,-11.6%,10.4%,-0.9%,-1.4%,?
CCN(CC)S(=O)(=O)c1ccc(OC)c(NC(=O)c2nn(C(C)C)c(=O)c3ccccc23)c1,.,.,16.1%,.,.
Cc1ccc(C)c(N(C(=O)CS(=O)CC(=O)Nc2ccc3c(c2)OCO3)C(C)C(=O)NC2CCCC2)c1 (stereo unspecified),13.7%,13.0%,0.0%,-3.0%,?
N#Cc1ccccc1Nc1ccnc(N2CC3CCC(C2)N3CC(F)(F)F)n1,.,.,3.3%[6.33 µM],.,.
CC(=O)N1CCC2(CC1)CN(C(=O)Cc1csc(N)n1)Cc1ccccc1O2,.,.,6.0%[6.33 µM],.,.
COc1ccc(C(C)NC(=S)NCc2ccc(F)cc2)cc1OC (stereo unspecified),0.0%,18.4%,-18.7%,-0.2%,7.2%
Cc1cccc(C(=O)NCCc2c[nH]c3ccccc23)c1C,.,.,-4.6%,.,.
